{"source": "PubChem BioAssay AID651789", "about": "(National Center for Advancing Translational Sciences (NCATS), 2012)", "note": "Results filed as inconclusive are left out. The source made the active and inactive calls. The call rests on the fitted dose curve; in most records, active means well fitted inhibition curve with a large enough effect; inconclusive means small, poorly fitted or top-dose-only effect; inactive means no such curve, though single readings can be large or run the other way.", "data": [{"assay": "Acumen qHTS Assay for Inhibitors of the mTORC1 Signaling Pathway in WT MEF Cells: Hit Validation; further: nearly all actives have a fitted effect of over 60% in size; further: potency means the concentration at half of the fitted maximal effect;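 on activity change, negative = inhibition: phospho-rpS6 Ser235/236 immunofluorescence normalised to propidium iodide cell stain; percent of cells above a cutoff set by 7.5 nM rapamycin treated wells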", "details": "Acumen imaging; series mostly up to 37.3 µM; activity change, negative = inhibition: at the top concentration", "procedure,_shortened": "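Read-out is immunofluorescent phospho-rpS6 (Ser235/236) normalised to PI-stained cell number, reported as % active cells using a 7.5 nM rapamycin threshold. Cells: WT or Tsc2-/-, p53-/- MEFs, compound-exposed 24 h at 37C; PI count also tracks viability.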", "values": [{"compound": "CCCCCn1c(=N)n(CC(O)COc2cccc(C)c2)c2ccccc21", "note": "(stereo unspecified)", "Potency": "4.14 µM (active)"}, {"compound": "Cc1cccn2c(Nc3ccccc3)c(-c3cccs3)nc12", "activity change, negative = inhibition": "6.87% (inactive)"}, {"compound": "COc1ccc(OC)c(NC(=O)c2nnn(CC(=O)Nc3ccc(C(C)C)cc3)c2N)c1", "activity change, negative = inhibition": "-1.53% (inactive)"}, {"compound": "CCS(=O)(=O)c1ncc(Cl)c(C(=O)Nc2ccc(S(=O)(=O)N(C)c3ccccc3)cc2)n1", "Potency": "0.927 µM (active)"}, {"compound": "COc1cc(C(=O)NC(c2ccccc2Cl)c2cc(Cl)c3cccnc3c2O)cc(OC)c1OC", "note": "(stereo unspecified)", "activity change, negative = inhibition": "-10.6% (inactive)"}, {"compound": "CCC(C)NC(=O)c1sc2nc(C)c(C(=O)Nc3ccc(C)cc3C)c(-c3ccc(Cl)cc3)c2c1N", "note": "(stereo unspecified)", "activity change, negative = inhibition": "13.2% (inactive)"}, {"compound": "CCCSc1ncc(Cl)c(C(=O)Nc2ccc(S(=O)(=O)N3CCCCC3C)cc2)n1", "note": "(stereo unspecified)", "activity change, negative = inhibition": "-12% (inactive)"}, {"compound": "CC(C(=O)NCc1cccc(Br)c1)n1ncn2cccc2c1=O", "note": "(stereo unspecified)", "activity change, negative = inhibition": "4.58% (inactive)"}, {"compound": "CC(C)Oc1ccc(CNC(=O)c2ccc3nc(SCc4ccc(F)cc4)n(C)c3c2)cc1", "activity change, negative = inhibition": "1.09% (inactive)"}, {"compound": "CC(CNC(=O)c1ccc(Nc2nc3ccccc3n3nnnc23)cc1)c1ccccc1", "note": "(stereo unspecified)", "activity change, negative = inhibition": "65.1% (inactive)"}, {"compound": "COc1ccc(-c2noc(CSc3nc(N)cc(=O)[nH]3)n2)cc1", "activity change, negative = inhibition": "-13.5% (inactive)"}, {"compound": "O=C(Nc1ccc(Cl)cc1)C1CCC(CNS(=O)(=O)c2ccc(Br)s2)CC1", "note": "(stereo unspecified)", "activity change, negative = inhibition": "-8.29% (inactive)"}, {"compound": "Cc1ccc(-c2nc3sccn3c2Nc2ccc(C)c(C)c2)cc1", "activity change, negative = inhibition": "-18.1% (inactive)"}, {"compound": "COc1ccc(C)cc1NC(=O)CSc1ccc(-c2ccccn2)nn1", "activity change, negative = inhibition": "4.03% (inactive)"}, {"compound": "CN1CCN(C2(CNC(=O)COc3ccc(C(C)(C)C)cc3)CCCCC2)CC1", "activity change, negative = inhibition": "-2.29% (inactive)"}, {"compound": "COc1ccc(NC(=O)c2ccc3c(=O)n4nc(Nc5cc(C)ccc5C)sc4nc3c2)cc1", "Potency": "2.93 µM (active)"}]}]}
